# Most compounds without a hit are left out; they make up all but 2.3% or so of the library.
# M1 antag – blocks human M1 muscarinic receptor. P11229. CHO-K1 hM1, Fluo-8 calcium fluorescence, ACh EC80 antagonist. inhibition, % at 3 µM. 1.3% of 360,000 active. AID 588852;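 active = percent inhibition above its own plate's cutoff, namely the mean of that plate's compound wells plus 3 SD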;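 also: peak over basal fluorescence ratio during 140 s after agonist addition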
# Target sequence (P11229 whole entry, looked up): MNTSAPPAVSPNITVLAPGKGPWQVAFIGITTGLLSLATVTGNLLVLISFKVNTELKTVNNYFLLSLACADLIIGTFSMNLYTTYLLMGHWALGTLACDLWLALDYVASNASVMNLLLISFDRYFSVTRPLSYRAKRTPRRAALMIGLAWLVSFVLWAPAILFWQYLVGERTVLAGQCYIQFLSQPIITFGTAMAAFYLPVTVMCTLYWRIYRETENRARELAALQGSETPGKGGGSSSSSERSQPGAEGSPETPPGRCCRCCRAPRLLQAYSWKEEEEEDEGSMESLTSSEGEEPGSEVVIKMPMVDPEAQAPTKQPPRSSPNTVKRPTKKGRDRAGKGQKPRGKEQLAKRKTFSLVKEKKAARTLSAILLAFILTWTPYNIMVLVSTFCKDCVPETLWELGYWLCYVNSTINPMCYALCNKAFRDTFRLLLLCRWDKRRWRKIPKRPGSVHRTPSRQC
# M1 PAM parental – nonselective activator or artifact in parental CHO-K1 calcium assay; 0.02% of 360,000 active; activation, % at 3 µM; ATP EC20, Fluo-8 calcium fluorescence; 0% at ATP EC20, 100% at ATP max; AID 602247;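 active = activation above the run cutoff, the mean activation of all test compounds plus 3 SD, cut at about 40% in these data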;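 also: peak over basal fluorescence ratio in a 140 s read after ATP addition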
# CHRM1 agonist – activates human CHRM1 receptor | P11229 | CHO-K1 hM1, Fluo-8 calcium fluorescence, agonist mode; 0% DMSO, 100% acetylcholine EC100 | activation, % at 3 µM | 0.33% of 360,000 active;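 active = activation above the run's mean compound activation plus 3 SD, cut at about 16% in these data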;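 also: peak over basal fluorescence ratio within a 140 s kinetic read after compound addition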
# M1 ag parental – nonselective activator or artifact in parental CHO-K1 cells | Fluo-8 calcium fluorescence; scaled to maximal ATP response, vehicle zero | activation, % at 3 µM | 0.48% of 360,000 active | AID 602248; in the data active = activation above about 15%;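 also: untransfected CHO-K1 host cells lacking M1 receptor as counterscreen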
# CHO-K1 Ca antag – counter-screen for M1 antagonists: effect in parental CHO-K1 cells | inhibition, % at 3 µM | ATP-induced calcium, Fluo-8 fluorescence | AID 602250 | 0.6% of 360,000 active;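 active = inhibition above a per-plate cutoff, the plate's mean sample inhibition plus 3 SD, cut at about 24% in these data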
# M1 PAM – potentiates human M1 receptor response to acetylcholine; CHO-K1 hM1, Fluo-8 calcium fluorescence, ACh EC20; 0% = ACh EC20, 100% = maximal ACh; activation, % at 3 µM; 0.088% of 360,000 active; in the data active = activation above about 19%, passing the limit was not always enough
# Numbers stand for hits; i = inactive; ! = a repeat was not active.
SMILES,M1 antag,M1 PAM parental,CHRM1 agonist,M1 ag parental,CHO-K1 Ca antag,M1 PAM
Cc1ccc(C(=O)CSC2=C(C#N)C(c3ccco3)CC(=O)N2)c(C)c1 (stereo not given),i,i,37,16,i,i
O=C(c1ccccc1)c1nn(-c2ccccc2)c(=O)cc1C(F)(F)F,i,i,i,i,i,i
O=C(c1ccc(S(=O)(=O)c2cccc(Cl)c2)c([N+](=O)[O-])c1)N1CCN(c2ccccn2)CC1,58,i,i,16,26,i
CN1CCN(c2ccc([N+](=O)[O-])cc2C(=O)c2ccc(Br)cc2)CC1,21,i,i,i,i,i
Clc1cccc(-c2ccc(CNCc3ccccn3)o2)c1,i,i,i,i,i,i
Oc1ccccc1N=N/C(=N/Nc1ccccc1O)c1ccccc1,i,i,i,i,i,i
COC(=O)COc1ccc(C(C2C(=O)CC(C)(C)CC2=O)C2C(=O)CC(C)(C)CC2=O)cc1,i,i,i,i,i,i
Cc1cc(OC(C)C(=O)NCCc2c[nH]c3ccccc23)c2c(C)cc(=O)oc2c1 (stereo not given),i,i,i,i,i,i
COc1ccc(C[C@H]2CN3C(=NC[C@H]3C)N2CCNC(=O)c2ccc(C)c(Br)c2)cc1,76,i,i,i,i,i
Cc1c(CCOC(=O)C23CC4CC(CC(C)(C4)C2)C3)sc[n+]1Cc1ccccc1,99.8,i,i,i,i,i
NC(=O)c1ccsc1NC(=O)COC(=O)Cc1ccsc1,i,i,i,i,i,i
O=C(Nc1ccccc1)N1CCN(c2nc(-c3ccccc3)ns2)CC1,32,i,i,i,i,i
CCCC(C(=O)Nc1ccc(S(=O)(=O)N2CCOCC2)cc1)c1ccccc1 (stereo not given),i,i,20,19,i,i
O=C(CC1CCCC1)N1CCN(S(=O)(=O)c2c(F)cccc2F)CC1,i,i,i,i,i,i
O=[N+]([O-])c1ccc(N2CCN(c3ccc([N+](=O)[O-])cc3CO)CC2)c(CO)c1,i,i,i,18,i,i
CCS(=O)(=O)c1ccc(O)c(NC(=O)COc2ccc(OC)cc2)c1,i,i,i,i,i,i
Cc1c(C(=O)NCC2COc3ccccc3O2)oc2ccc(S(=O)(=O)N3CCOCC3)cc12 (stereo not given),35,i,i,i,i,i
COc1ccc(S(N)(=O)=O)cc1C(=O)OCCCOC(=O)c1cc(S(N)(=O)=O)ccc1OC,i,i,i,i,i,i
CC(=O)Nc1ccc(N)cc1,i,i,i,i,i,i
Cc1nnc(SCC(=O)c2cc(C)n(-c3c(C)n(C)n(-c4ccccc4)c3=O)c2C)s1,i,i,i,i,i,i
COc1ccc(CNc2ncnc3cc(Cl)ccc23)cc1OC,i,i,i,i,i,i
C=CCSc1nsc(NC(=O)Nc2ccc(F)cc2)n1,31,i,i,i,25,i
COc1cccc(-c2nc(CS(=O)(=O)CC(=O)NCc3ccccc3)c(C)o2)c1,i,i,i,i,i,i
CC(=O)C1=CCC(c2ccc(Cl)cc2)N(S(=O)(=O)c2ccccc2)C1 (stereo not given),i,i,i,i,i,i
CC1CCN(C(=O)CNC(=O)c2ccc(Cl)cc2Cl)CC1,i,i,i,i,31,22
SMILES,M1 antag,M1 PAM parental,CHRM1 agonist,M1 ag parental,CHO-K1 Ca antag,M1 PAM
O=C(O)c1ccccc1-c1ccc(/C=C/c2cc(C(F)(F)F)[nH]c(=O)n2)o1,i,i,i,26,i,i
COc1ccc(CN(C)C(=O)C(Cc2ccccc2)NC(=O)c2ccccc2)cc1F (stereo not given),42.3,i,i,i,i,i
CS(=O)(=O)N1CCN(c2ccccc2NC(=S)NC(=O)c2ccccc2[N+](=O)[O-])CC1,29,i,i,i,i,i
CC(C)CC(=O)Nc1nnc(S(=O)(=O)N2c3ccccc3CC2C)s1 (stereo not given),i,i,i,i,i,i
Cc1ccc(CN2CCC(CNC(=O)C3CCCN(c4ncnc5c4nc4n5CCCCC4)C3)CC2)cc1 (stereo not given),97.3,i,i,i,i,i
O=C(C1CCCCC1)N1CCC2CC1c1cc(-c3ccc4c(c3)OCO4)ccc12 (stereo not given),35,i,i,i,i,i
CC[C@]12c3[nH]c4cc(-c5ccco5)ccc4c3CCN1C(=O)[C@@H](CC(=O)NCCc1ccccn1)C[C@@H]2C(=O)N1CCN(C(=O)C2CC2)CC1,i,i,i,i,i,i
COc1ccc(S(=O)(=O)N2CCOCC2)cc1NC(=O)CSc1nnnn1C1CC1,i,i,i,i,i,i
COc1ccc2[nH]cc(CCNC(=O)COc3cc(C)cc4oc(=O)cc(C)c34)c2c1,31.1,i,i,i,i,i
COc1ccc(-n2nc(C(=O)NCC(=O)NCCC3=CCCCC3)c3ccccc3c2=O)cc1,i,i,i,i,i,i
Cc1ccc(S(=O)(=O)N2CCOC2CNC(=O)C(=O)NCc2cccnc2)cc1 (stereo not given),i,i,i,i,35.9,i
CCN(CC)CCCN(Cc1cc2cc3c(cc2[nH]c1=O)OCO3)C(=S)NCCCOC,i,i,i,i,24.3,i
CC1CCN(CCCCOc2ccc(Br)cc2)CC1,31.4,i,i,i,i,i
CCCOP(=O)(c1ccc(N(C)C)cc1)C(Nc1ccccc1)c1ccc(N(C)C)cc1 (stereo not given),i,i,i,i,i,i
CC1=CC(=O)C=C(C)C1=NOS(=O)(=O)c1ccccc1,18,i,i,i,i,i
CCOC(=O)C(Cc1ccccc1)NC(=O)CCc1nnc2ccc(N3CCCC3)nn12 (stereo not given),i,i,i,i,i,i
CN(Cc1ccno1)Cc1cn(Cc2ccccc2)nc1-c1ccc2c(c1)OCO2,i,i,i,i,i,i
CC(C)N=C1SC(CC(=O)Nc2ccccc2)C(=O)N1C(C)C (stereo not given),26,i,i,i,i,i
CC(=O)c1cccc(CN(C)CC2CCCN(CCc3ccccc3C)C2)c1 (stereo not given),99.8,i,i,i,i,i
COc1ccc(NC(=O)C2Cc3c(-c4cccc(C(N)=O)c4)ccnc3O2)cc1OC (stereo not given),i,i,i,i,i,i
COc1cc(CN2C[C@@H](CO)O[C@@H](n3cnc4c(NCC(C)C)ncnc43)C2)cc(OC)c1OC,i,i,i,i,i,i
Cc1cc(C)c(Cn2c(=O)[nH][nH]c2=O)cc1Cn1c(=O)[nH][nH]c1=O,i,i,i,i,i,i
CCOC(=O)C1CCCN(c2cc(=O)n(C3CCCCC3)c(=O)[nH]2)C1 (stereo not given),i,i,31,i,i,i

# Source: PubChem BioAssay
